Unmarked numbers belong to inactive results. Calls come from the whole dose curve; as a rule, active = well fitted inhibition curve with a large enough effect in the repeat runs (not every such curve was filed as active); inconclusive = weak or mixed curves; inactive = flat fitted curve, though single readings scatter.
What follows are molecules tested against Thyrotropin-releasing hormone receptor (Homo sapiens) (UniProt P34981) (assay: qHTS assay to identify small molecule antagonists of the thyrotropin-releasing hormone receptor (TRHR) signaling pathway (AID 1346877)). Conditions: TRHR-HEK293, TRH-induced calcium fluorescence, antagonist mode; series mostly up to 51.3 µM; activity, negative = inhibition: at the top concentration.
Text: National Center for Advancing Translational Sciences [NCATS]
NIH Chemical Genomics Center [NCGC]
U.S. Environmental Protection Agency [EPA]
National Institutes of Environmental Health Sciences [NIEHS]
National Toxicology Program [NTP]
U.S. Food and Drug Administration [FDA]
Thyrotropin-releasing hormone (TRH) receptor (TRHR) is a G-protein-coupled receptor which binds the tripeptide thyrotropin releasing hormone. TRHR is found in the brain and, when bound by TRH, acts (through phospholipase C) to increase intracellular inositol trisphosphate. It plays a crucial role in the anterior pituitary where it controls the synthesis and secretion of thyroid stimulating hormone and prolactin. The TRHR-Hek293 assay is a cell-based assay, and it has the potential to screen G protein-coupled receptors. A compound/drug can either activate (agonist) or suppress (antagonist) GPCRs that can be monitored by levels of intracellular calcium. In this assay, the Tox21 10K compound library was screened to identify potential TRHR antagonists.
Tox21 Assay Protocol Summary:
The TRHR-Hek293 cells were dispensed at 1500cells/4uL/well in 1536-well black-clear bottom plates using a Multidrop dispenser. After the assay plates were incubated at a 37 C/5% CO2 incubator for 18 hours, 4 uL of Dye-Loading Solution was added to each well. The plates were incubated at 37 C for 2 hours. For agonist mode, 23 nL of compounds dissolved in DMSO, positive controls or DMSO only was transferred to the assay plate by a pin tool. The fluorescence intensity in the plates was measured using FDSS 7000EX kinetic plate reader for 3 min at 1 sec intervals. For antagonist mode, 23 nL of compounds dissolved in DMSO, positive controls or DMSO only was transferred to the assay plate by a pin tool. After 5 min incubation at room temperature, 1 uL of TRH was added on the top of the cell/compound mixtures to achieve a final agonist concentration of 1 nM. The fluorescence intensity in the plates was measured using FDSS 7000EX kinetic plate reader for 3 min at 1 sec intervals. Each test compound was measured at 15 concentrations and in triplicates.
% is set by controls: 0 for no effect and ±100 for the full control effect.

Sequence of Thyrotropin-releasing hormone receptor (Homo sapiens) (P34981 whole entry, looked up): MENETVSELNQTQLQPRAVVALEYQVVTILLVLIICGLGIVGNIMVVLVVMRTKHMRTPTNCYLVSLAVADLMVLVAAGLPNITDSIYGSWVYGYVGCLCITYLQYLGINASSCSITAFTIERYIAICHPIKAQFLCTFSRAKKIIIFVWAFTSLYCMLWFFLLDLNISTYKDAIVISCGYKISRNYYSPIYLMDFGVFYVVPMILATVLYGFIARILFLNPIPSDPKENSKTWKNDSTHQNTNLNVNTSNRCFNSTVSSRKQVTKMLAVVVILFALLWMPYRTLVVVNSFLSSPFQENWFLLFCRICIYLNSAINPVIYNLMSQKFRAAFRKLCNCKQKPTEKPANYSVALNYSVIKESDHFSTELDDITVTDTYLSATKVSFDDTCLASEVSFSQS

Point of comparison: O=S(=O)(O)c1cccc2ccccc12, “activity, negative = inhibition” value 0.343%. Against it:
- O=Cc1cccc(Br)c1 — higher, 5.25%
- C=CC(C)(CCC=C(C)C)OC(=O)CC (stereo not given) — higher, 1.82%
- CC1CCC(CO)CC1 (stereo not given) — lower, -1.66%
- CC(C)C1CCC(O)CC1 (stereo not given) — higher, 8.42%
- CCOC(=O)C1=NOC(c2ccccc2)(c2ccccc2)C1 — higher, 3.69%
- NC(CCC(=O)O)C(=O)O (stereo not given) — lower, -3.86%
- CCCCCC(=O)OCCc1ccccc1 — lower, 0.0766%
- CC1=NN(c2cc(S(=O)(=O)O)ccc2Cl)C(=O)C1N=Nc1ccccc1 (stereo not given) — lower, 0.31%
- C=COC(=O)C(C)(CC)CCC(C)C (stereo not given) — higher, 2.84%
- CCOC(=O)CCC(=O)OCC — higher, 8.11%
- O=C(O)c1cc(C(=O)O)cc(C(=O)O)c1 — higher, 6.06%
- CC(C)=CCC/C(C)=C/C#N — lower, -8.02%
- CC1OC1C1CCC2(C)OC2C1 (stereo not given) — higher, 3.46%
- CCN1C=CN(C)C1C (stereo not given) — higher, 0.607%
- CC(=O)C1CCCCC1=O (stereo not given) — lower, -3.04%
- CCCCOCCOC(=O)CCCCCCCCC(=O)OCCOCCCC — lower, -2.4%
- OCCc1ccccn1 — lower, -0.904%
- C=C[Si](OC(C)=O)(OC(C)=O)OC(C)=O — higher, 1.85%
- CCCCCCC1CCC(=O)O1 (stereo not given) — lower, -1.37%
- O=S(=O)(O)c1cccc2c(S(=O)(=O)O)cccc12 — higher, 3.55%

Point of comparison: C[C@H]1C[C@H]2[C@@H]3CCC4=CC(=O)C=C[C@]4(C)[C@H]3C(=O)C[C@]2(C)[C@@]1(O)C(=O)CO, “activity, negative = inhibition” value -1.45% [at 23.6 µM]. Against it:
- Cc1ccc(-c2ncc(Cl)cc2-c2ccc(S(C)(=O)=O)cc2)cn1 — lower, -10.4% [at 23.6 µM]
- Cc1cccc(C)c1NC(=O)CC12CCCN1CCC2 — higher, 4.13% [at 23.6 µM]
- O=[N+]([O-])c1ccc(/C=N\O)o1 — lower, -2.15% [at 23.6 µM]
- N[C@H](C(=O)O)[C@@H](O)c1ccc(O)c(O)c1 — higher, -0.576% [at 23.6 µM]
- CCCCS(=O)(=O)N[C@@H](Cc1ccc(OCCCCC2CCNCC2)cc1)C(=O)O — higher, 4.05% [at 23.6 µM]
- c1ccc2sc(SN3CCOCC3)nc2c1 — higher, -1.13% [at 23.6 µM]
- C[N+]12CCC(CC1)C(OC(=O)C(O)(c1ccccc1)c1ccccc1)C2 (stereo not given) — higher, 2.24% [at 23.6 µM]
- C[C@@H]1C[C@H]2[C@@H]3C[C@H](F)C4=CC(=O)C(Cl)=C[C@]4(C)[C@@]3(F)[C@@H](O)C[C@]2(C)[C@@]1(O)C(=O)CO — higher, 0.938% [at 23.6 µM]
- COc1cc(C(=O)OC(COCCC(C)C)CN2CCOCC2)cc(OC)c1OC (stereo not given) — higher, 1.86% [at 23.6 µM]
- Nc1c2c(nc3c1CCC3)CCCC2 — higher, 1.16% [at 23.6 µM]
- CN1CC(=O)N/C1=N/C(=O)Nc1cccc(Cl)c1 — lower, -1.58% [at 23.6 µM]
- C[N+](C)(CCOc1ccccc1)Cc1cccs1 — higher, 3.1% [at 23.6 µM]
- C=C(C)C(=O)OCC(O)CO (stereo not given) — higher, 6.76% [at 23.6 µM]
- COc1ccc2cc1Oc1cc3c(cc1OC)CC[N+](C)(C)[C@H]3Cc1ccc(cc1)Oc1c(OC)c(OC)cc3c1[C@@H](C2)[N+](C)(C)CC3 — higher, 3.4% [at 23.6 µM]
- NCCCC(N)(C(=O)O)C(F)F (stereo not given) — lower, -1.71% [at 23.6 µM]
- CCOC(=O)C(=O)CCCCCCl — lower, -6.83% [at 23.6 µM]
- CC(C)(C)C(=O)Oc1ccc(S(=O)(=O)Nc2ccccc2C(=O)NCC(=O)O)cc1 — higher, -0.659% [at 23.6 µM]

C[N+]1(CC2COC(c3ccccc3)(c3ccccc3)O2)CCCCC1 (stereo not given) gave an activity, negative = inhibition of 1.31% [at 10.5 µM].
